# Activity calls are given as the source filed them. Where a call stands in place of a potency, no number is given. The call rests on the fitted dose curve; in most records, active means well fitted curve in the direction sought with a large enough effect; inconclusive means small, poorly fitted or top-dose-only effect, or another doubt; inactive means no such curve, though single readings can be large or run the other way.
# Molecular target: Hexokinase-4 (Homo sapiens) + Glucokinase regulatory protein (Homo sapiens) (UniProt P35557+Q14397)
# Sequence (P35557 whole entry, looked up): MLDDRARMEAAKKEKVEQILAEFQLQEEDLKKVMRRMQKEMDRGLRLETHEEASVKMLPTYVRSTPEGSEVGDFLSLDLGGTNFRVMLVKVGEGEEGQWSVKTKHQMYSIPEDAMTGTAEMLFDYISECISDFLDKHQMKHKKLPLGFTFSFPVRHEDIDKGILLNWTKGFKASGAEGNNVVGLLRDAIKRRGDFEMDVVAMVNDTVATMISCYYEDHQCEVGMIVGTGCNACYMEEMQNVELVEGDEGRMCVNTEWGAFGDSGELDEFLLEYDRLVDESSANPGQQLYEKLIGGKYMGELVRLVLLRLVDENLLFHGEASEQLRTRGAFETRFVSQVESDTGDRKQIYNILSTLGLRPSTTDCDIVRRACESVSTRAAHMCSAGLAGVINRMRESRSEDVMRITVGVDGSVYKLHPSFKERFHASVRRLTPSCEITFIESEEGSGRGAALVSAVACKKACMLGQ
# Sequence (Q14397 whole entry, looked up): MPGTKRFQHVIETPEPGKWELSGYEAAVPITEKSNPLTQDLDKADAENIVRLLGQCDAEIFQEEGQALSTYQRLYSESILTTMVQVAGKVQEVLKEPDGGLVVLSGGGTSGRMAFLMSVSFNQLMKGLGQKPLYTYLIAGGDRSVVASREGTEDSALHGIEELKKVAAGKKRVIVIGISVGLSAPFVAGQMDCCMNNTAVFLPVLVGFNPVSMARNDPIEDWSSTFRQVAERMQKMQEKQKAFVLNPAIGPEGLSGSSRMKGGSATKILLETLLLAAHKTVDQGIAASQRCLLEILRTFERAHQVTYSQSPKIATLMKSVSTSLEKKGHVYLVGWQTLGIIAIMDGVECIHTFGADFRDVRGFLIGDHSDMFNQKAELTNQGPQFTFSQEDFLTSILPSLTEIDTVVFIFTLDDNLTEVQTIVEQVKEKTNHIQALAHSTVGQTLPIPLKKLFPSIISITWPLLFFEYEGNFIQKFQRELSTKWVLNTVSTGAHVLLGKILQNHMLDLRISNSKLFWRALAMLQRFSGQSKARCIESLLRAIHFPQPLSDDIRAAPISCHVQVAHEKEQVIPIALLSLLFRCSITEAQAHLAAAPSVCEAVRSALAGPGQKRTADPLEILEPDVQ
# Assay: qHTS assay for inhibitors of recombinant human GCK-GKRP interaction: HTRF assay (AID 743207)
# Conditions: recombinant GCK-GKRP HTRF binding, 60 min, with sorbitol-6-phosphate; series mostly up to 57.5 µM
# From the text: Glucokinase (GCK) is a glucose sensor in hepatocytes and pancreatic beta-cells. Hepatic GCK is regulated by glucokinase regulatory protein (GKRP), which is predominantly localized to the liver. GKRP binds to GCK inhibiting its activity in the fasting state while in the presence of glucose the GKRP is displaced. There is an additional layer of regulation by fructose 1-phosphate and fructose 6-phosphate, which inhibit and enhance the GCK-GKRP interaction, respectively. GCK plays a role in glucose homeostasis and there is an interest in the development of strategies to activate GCK to lower blood glucose levels in type 2 diabetes. To date the majority of effort has focused on direct activation of GCK and the assays developed herein look to activate GCK by inhibiting its binding to GKRP. A compound that inhibits the interaction of GCK with GKRP could be important for the treatment of diabetes and can also be used as a tool compound to further elucidate GCK-GKRP biology. To that end, we have developed an HTS biochemical assay using HTRF technology for to interrogate the GCK-GKRP interaction. This assay was screened against a small compound library to look for modulators of activity.
# 3 uL of 5 nM GST-GCK and 5 nM FLAG-GKRP proteins with 2 uM S6P (columns 1-2, 4-48; Millipore, Billerica, MA) are dispensed into Greiner, white solid-bottom 1536-well assay plates; columns 3 receive buffer without GCK as a control for maximum inhibition. Buffer contains 2 mM MgCl2, 25 mM KCl, 25 mM Hepes, 1 mM DTT, 0.1% Tween 20 and 0.025% BSA and the pH was adjusted to 7.1. Compounds (23 nL) are then transferred via Kalypsys pin tool equipped with 1536-pin array (10 nL slotted pins, V&P Scientific, San Diego, CA). The library compounds are in columns 5-48 and columns 1-4 serve as controls with DMSO in columns 1 and 3 and 26 mM 1:1.5 fold serial of gluckokinase activator (GKA-EMD) in column 2 and 26 mM of the glucokinase activator (GKA-EMD) in column 4. Following addition of compound, 1 uL of detection antibodies (anti-Flag XL 665 and anti-GST K in reconstitution buffer from Cisbio, Bedford, MA; 0.7 ng/well and 0.0945 ng/well, respectively) is added, and the mixture is allowed to equilibrate for 60 minutes at room temperature. Data are normalized to DMSO-treated control columns with (maximum signal) and without (minimum signal) enzyme. Plates were read on an Envision plate reader (PerkinElmer, Shelton, CT, USA) with excitation at 320 nm and dual-wavelength detection at the Fret donor wavelength (615 nm) and the FRET acceptor wavelength (665 nm).
row,Compound,Potency
1,CC1=C(C(=O)O)N2C(=O)[C@@H](NC(=O)C(N)C3=CCC=CC3)[C@H]2SC1 (stereo not given in full),inactive
2,COc1ccc2c(c1)CCC1C2CC[C@@]2(C)C1CC[C@@H]2NCCCCCCN1C(=O)C=CC1=O (stereo not given in full),inactive
3,OC[C@H]1O[C@@H](n2cnc3cncnc32)[C@H](O)[C@@H]1O,inactive
4,COc1cc(C(O)C(=O)O)ccc1O (stereo not given),inactive
5,C[C@H](O)C(=O)C1=Nc2c(nc(N)[nH]c2=O)NC1,inactive
6,CO/N=C(\C(=O)N[C@@H]1C(=O)N2C(C(=O)O)=C(CSc3nc(=O)c(O)nn3C)CSC12)c1csc(N)n1 (stereo not given in full),inactive
7,COc1cc([C@@H]2c3cc4c(cc3[C@H](O)C3COC(=O)[C@@H]32)OCO4)cc(OC)c1OC (stereo not given in full),inactive
8,CC(N)=NCCCC[C@@H](N)C(=O)O,inactive
9,Cn1cc(C(=O)OCC2CCN(CCNS(C)(=O)=O)CC2)c2ccccc21,inactive
10,CC(N)(C(=O)O)c1ccc(C(=O)O)cc1 (stereo not given),inactive
11,CC(C)[C@@H]1CC[C@@H](C)C[C@@H]1P(=O)(c1ccccc1)c1ccccc1,inactive
12,O=c1ccc2c(OCCCCc3ccccc3)c3ccoc3cc2o1,inactive
13,S=C(S)N1CCCC1,inactive
14,N=C(N)c1ccc(N)cc1,inactive
15,O=[N+]([O-])c1cccc2c(Br)[nH]nc12,inactive
16,CC(=O)O[C@H]1CC2(C)[C@@H](C[C@@H](O)[C@H]3[C@@]4(C)CC[C@@H](O)[C@@H](C)[C@@H]4CC[C@@]32C)C1=C(CCC=C(C)C)C(=O)O (stereo not given in full),inactive
17,COC1(C2=NCCN2)COc2ccccc2O1 (stereo not given),inactive
18,CN[C@H](CC(=O)O)C(=O)O,inactive
19,CC(C)C[C@H](NC(=O)C1OC1C(=O)O)C(=O)NCCCCN=C(N)N (stereo not given in full),inactive
20,O=C(O)c1cc(=O)cc(C(=O)O)[nH]1,inactive

row,Compound,Potency
1,CC(C)NCC(O)COc1ccc(CC(N)=O)cc1 (stereo not given),inactive
2,NC(=O)c1cc[n+](CC2=C(C(=O)O)N3C(=O)[C@@H](NC(=O)[C@@H](c4ccccc4)S(=O)(=O)[O-])[C@H]3SC2)cc1,inactive
3,O=c1[nH]c(=O)c2nc3ccccc3nc2[nH]1,inactive
4,[N-]=[N+]=Nc1ccc(C(=O)CSC[C@H](NC(=O)CC[C@H](N)C(=O)O)C(=O)NCC(=O)O)cc1,inactive
5,O=C1Nc2ccc(I)cc2/C1=C/c1cc(Br)c(O)c(Br)c1,inactive
6,CN(CC[C@@H](Oc1ccc(C(F)(F)F)cc1)c1ccccc1)CC(=O)O,inactive
7,NC(=O)CC[C@H](N)C(=O)O,inactive
8,CCCCCCCCCC(=O)NC(CN1CCOCC1)[C@H](O)c1ccccc1 (stereo not given in full),inactive
9,Nc1nc2c(nc(Br)n2C2OC3COP(=O)(O)O[C@@H]3C2O)c(=O)[nH]1 (stereo not given in full),inactive
10,Cn1ccnc1,inactive
11,OC[C@H]1NC[C@@H](O)[C@@H]1O,inactive
12,C=CCN1CCc2cc(O)c(O)cc2C(c2ccccc2)C1 (stereo not given),inactive
13,C=C1C[C@@]23CC[C@H]4[C@@](C)(CCC[C@@]4(C)C(=O)OC4OC(CO)C(O)C(O)C4O)[C@@H]2CC[C@]1(OC1OC(CO)C(O)C(O)C1OC1OC(CO)C(O)C(O)C1O)C3 (stereo not given in full),inactive
14,Cc1cc(Cn2cnc3c2C[C@@H](C(=O)O)N(C(=O)C(c2ccccc2)c2ccccc2)C3)ccc1N,inactive
15,CN(C)CCC(c1ccc(Br)cc1)c1ccccn1 (stereo not given),inactive
16,O=C(O)CCC/C=C\C[C@@H]1[C@@H](/C=C/[C@H](O)C2Cc3ccccc3C2)[C@@H](F)C[C@@H]1O,inactive
17,COc1ccc2c(c1)c(CC(=O)O)c(C)n2Cc1ccc(Cl)cc1,inactive
18,CC(=O)[C@H]1CCC2C3CC=C4C[C@@H](OS(=O)(=O)O)CC[C@]4(C)C3CC[C@@]21C (stereo not given in full),inactive
19,COc1cc(C(O)CO)ccc1O (stereo not given),inactive
20,[Li+],inactive

# Reference: PubChem BioAssay (NCATS)
